Test results published in PubChem BioAssay AID624330 (Southern Research Specialized Biocontainment Screening …, 2012).
In all, about 340,000 compounds went through this assay and about 2,100 (0.62%) were called active.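 How the source made its calls: active means first-screen hits whose inhibition reached a set limit at any dose in the follow-up dose series; inconclusive means inhibition above the set first-screen limit but never retested; inactive means the rest.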 Only a sample is shown. Measured potencies and affinities stand elsewhere.

Biological target: Rac GTPase-activating protein 1 (Homo sapiens) (UniProt Q9H0H5)
Test: blockers of MgcRacGAP-driven Rac1 GTP hydrolysis – biochemical, ADP Hunter fluorescence, primary and confirmatory, confirmation (AID 624330);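 further: fluorescence reports GDP produced by GAP-driven GTP hydrolysis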
Settings: MgcRacGAP-stimulated Rac1 GTP hydrolysis, at 30 µM, hits give high values, GST-tagged Rac1 F28L mutant substrate

Rac GTPase-activating protein 1 (Homo sapiens), sequence (Q9H0H5 whole entry, looked up): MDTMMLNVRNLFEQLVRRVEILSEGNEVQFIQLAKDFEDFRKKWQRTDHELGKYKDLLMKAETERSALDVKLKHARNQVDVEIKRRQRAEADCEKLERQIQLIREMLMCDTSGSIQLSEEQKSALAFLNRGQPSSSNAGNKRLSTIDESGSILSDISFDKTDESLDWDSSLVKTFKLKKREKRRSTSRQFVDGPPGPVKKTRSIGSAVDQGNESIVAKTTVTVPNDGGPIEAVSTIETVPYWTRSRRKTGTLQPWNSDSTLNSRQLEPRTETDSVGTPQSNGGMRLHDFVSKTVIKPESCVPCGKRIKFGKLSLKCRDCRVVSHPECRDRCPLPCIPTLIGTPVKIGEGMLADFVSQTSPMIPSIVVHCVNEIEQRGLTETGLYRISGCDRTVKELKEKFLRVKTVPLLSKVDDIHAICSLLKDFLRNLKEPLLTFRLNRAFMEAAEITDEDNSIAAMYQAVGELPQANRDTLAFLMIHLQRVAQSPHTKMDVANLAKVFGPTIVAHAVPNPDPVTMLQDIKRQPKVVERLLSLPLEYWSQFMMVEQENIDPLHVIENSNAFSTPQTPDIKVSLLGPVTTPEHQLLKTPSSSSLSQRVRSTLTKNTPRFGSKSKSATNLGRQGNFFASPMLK

inhibition, inactive:
N#Cc1cccc(NC(=O)CCN2C(=O)C3CCCCC3C2=O)c1 (centres undefined) -0.53%, O=C1NC(=O)N(c2ccc(Cl)cc2)C(=O)/C1=C/c1ccc2c(c1)CCN2Cc1ccccc1Cl 10.3%, O=C1/C(=C/c2ccc(N3CCCC3)cc2)NC(=S)N1C1CC1 27.1%, COc1ccc(NC(=O)Nc2ccc3c(c2)C(=O)N([C@H](C)CO)C[C@H](C)[C@@H](CN(C)S(C)(=O)=O)O3)cc1 11.1%, O=S(N1CCCCC1)C12CC3CC(CC(C3)C1)C2 (centres undefined) -0.65%, CSC1=C(C#N)C(=O)NC(c2ccccc2O)S1 (centres undefined) 25.9%, COc1cccc(NC2=C(C#N)C(=O)NC(c3cccc(OC)c3O)S2)c1 (centres undefined) 36.1%, O=C(CCCN1C(=O)c2ccccc2C1=O)Nc1cccc(S(=O)(=O)NC2=NCCC2)c1 9.21%, Cc1ccc(C)c(NC(=O)COC(=O)CCC(=O)c2cccs2)c1 -3.89%, COc1cccc(CNCc2ccc(C(=O)O)cc2)c1OC 1.24%, Cc1cc(=O)oc(C)c1C(=O)NCCCN1CCN(c2ccccc2F)CC1 6.67%, CCOC(=O)c1[nH]c2ccc(C)cc2c1N=CN(CC)CC 17.7%, CCOC(=O)c1[nH]c2cc(OC)c(OC)cc2c1NC(=O)c1nonc1C 9.89%, CCOC(=O)c1[nH]c2ccc(OC)cc2c1C 7.86%, CCOC(=O)c1[nH]c2ccc(C)cc2c1N=C(C)N(C)C 9.84%, COc1ccc(NC(=O)NNC(=O)c2cc3ccccc3cc2O)cc1 11.5%, NC(=O)C1CCCN(S(=O)(=O)c2ccc3ccccc3c2)C1 (centres undefined) 2.91%, Cc1onc(-c2ccccc2)c1-c1n[nH]c(=S)n1-c1ccc(C(=O)O)cc1 5.16%, CC(=O)Nc1ccc(S(=O)(=O)N(C)S(=O)(=O)c2ccc(F)cc2)cc1 10.5%, CC(=O)c1cc(CN2CCN(Cc3ccc(C)cc3)C(CCO)C2)cs1 (centres undefined) 11.3%, CC(CCN1CCN(c2ccccc2)CC1)c1ccccc1 (centres undefined) 0.31%, CCOC(=O)N1CCN(Cc2ccc3ccccc3c2)CC1 28.6%, c1ccc2cc(CN3CCOCC3)ccc2c1 1.35%, CC(CCN1CCOCC1)c1ccccc1 (centres undefined) 22.5%, O=[N+]([O-])c1ccccc1CN1CCN(Cc2ccc3ccccc3c2)CC1 28.3%, O=S(=O)(c1ccc2ccccc2c1)N1CCN(CCO)CC1 1.28%, CC1c2[nH]c3ccccc3c2CCN1S(C)(=O)=O (centres undefined) 1.37%, Cc1ccc2cc(/C=N/NC(=O)c3ccc(F)cc3)c(Cl)nc2c1 5.25%, Cc1ccccc1NS(=O)(=O)c1cc(C(=O)Nc2cccc([N+](=O)[O-])c2)ccc1C 8.26%, O=C(Nc1cccc(-c2cccc(Cl)c2)c1)C1CCN(Cc2ccccn2)CC1 2.6%, CC(NS(=O)(=O)CCNC(=O)c1ccccc1)c1ccccc1 (centres undefined) 4.33%, CC(=O)Nc1ccc(S(=O)(=O)N[C@@H](C)C(=O)OCC(=O)c2ccc(Br)s2)cc1 16.7%, CCn1nnnc1Oc1ccc(Cl)cc1 1.61%, Cc1ccc(CN2CCN(/N=C/c3ccc(C(=O)O)cc3)CC2)cc1 8.13%, S=c1[nH]nc(-c2cccnc2)n1/N=C/C=C/c1ccco1 21.5%, Cc1cc(C)n(-c2nnc(C)n2/N=C/c2ccco2)n1 2.53%, S=c1[nH]nc(-c2ccccc2)n1/N=C/C=C/c1ccco1 30.9%, Cc1nnc(C)n1/N=C/c1ccc(C(=O)O)cc1 7.46%, COc1cccc(/C=N/n2c(SC)nnc2-c2ccccc2)c1O 22.8%, Oc1ccccc1/C=N/n1c2ccccc2c2ccccc21 8.39%, C(=N/n1c2ccccc2c2ccccc21)/c1ccco1 14.3%, NC(=O)COC(=O)c1cccc(S(=O)(=O)N2CCN(c3ccccc3)CC2)c1 7.91%, Cc1ccc(OCC(=O)NNC(=O)c2ccc(NC(=O)C3CC3)cc2)c(C)c1 7.97%, CC(=O)c1cccc(NS(=O)(=O)c2c(C)n[nH]c2C)c1 7.62%, CC(=O)Nc1ccc2c(c1)N(S(=O)(=O)c1cccs1)CCC2 4.49%, CC(C)OCCCNC(=O)c1ccc(CS(=O)(=O)Cc2ccccc2F)o1 3.97%, Cc1nc(N2CCN(c3ccccc3)CC2)nc2c1C(=O)CCC2 5.63%, CCN1C(=O)/C(=C/c2c(C)nn(C)c2C)SC1=S 0.43%, O=C(O)c1ccc(Nc2ncnc3ccccc23)cc1 7.58%, Cc1cccc(NC(=O)CNC(=O)COC(=O)c2ccco2)c1C -0.7%, c1ccc(C[C@H]2CN=C(Nc3ccccc3)N2CC2CCCCC2)cc1 3.05%, Cc1ccccc1-n1nc(C(=O)O)cc1-c1ccccc1 3.4%, O=C(NCCc1ccccc1)c1ccc(-c2ccccc2Cl)o1 5.22%, Cc1nnc(C)n1/N=C/c1ccccc1 6.18%, S=c1[nH]nc(-c2cccnc2)n1/N=C/C=C/c1ccccc1 5.39%, Cc1nnc(C)n1/N=C/C=C/c1ccccc1 1.05%, Cc1ccc(/C=N/n2c(-c3ccncc3)n[nH]c2=S)cc1 5.7%, CC1CCN(C(=O)C2CCN(S(=O)(=O)c3cccs3)CC2)CC1 6.45%, CCc1cc(C(=O)N2CCCC(C(=O)c3cccc(OC(C)C)c3)C2)n(C)n1 (centres undefined) 9.3%, Cc1ccc2c(CC(=O)N3CCN(S(=O)(=O)c4ccccc4)CC3)coc2c1 5.1%, COc1ccc2c(CC(=O)N3CCN(S(=O)(=O)c4ccc(F)cc4)CC3)coc2c1 1.15%, N#Cc1ccccc1S(=O)(=O)N1CCN(C(=O)CCc2ccccc2)CC1 6.33%, N#Cc1ccccc1S(=O)(=O)N1CCN(C(=O)Cc2n[nH]c(=O)c3ccccc23)CC1 1.94%, CCCn1c(N2CCN(C(=O)/C=C/C(=O)O)CC2)nc2ccccc21 10.8%, NC(=O)COC(=O)CCSc1ccc(Cl)cc1 5.12%, COC/C=C/C1=CC2=CC(=O)C(C)(OC(=O)c3cnc4ccccc4n3)C(=O)C2=CN1Cc1ccco1 (centres undefined) 11%, COc1nonc1NC(=O)CSc1nc2ccccc2[nH]1 9.74%, Oc1cccc(Nc2c3ccccc3nc3ccccc23)c1 16.7%, c1ccc(Nc2cccc(Nc3ccccc3)c2)cc1 19.8%, OC1(CC#CCN2CCCCC2)c2ccccc2-c2ccccc21 11.1%, O=C(c1ccco1)N1N=C2CCCCCC2C1(O)C(F)(F)F (centres undefined) 1.94%, Cc1ccc(OCCN2CCNCC2)c([N+](=O)[O-])c1 21.6%, C=CCNCCCCOc1ccc(C)cc1[N+](=O)[O-] 14%, Cc1ccc(OCCOCCN2CCN(C)CC2)c([N+](=O)[O-])c1 31.9%, Cc1ccc(OCCOCCNC(C)(C)C)c([N+](=O)[O-])c1 29.6%, Cc1cc(C)n(CCCN2CCC(C(=O)Nc3cccc(-c4cccc(F)c4)c3)CC2)n1 11.5%, Cc1ccccc1C(=O)NC1CC2CCCC(C1)N2Cc1ccccc1Cl (centres undefined) 11.5%, Cc1c(C(=O)NCC(c2ccco2)N(C)C)oc2c(Cl)cccc12 (centres undefined) 5.84%, COc1cc2c(cc1OC)C1=C(C#N)CC/C(=N\S(=O)(=O)c3cccc(Cl)c3)N1CC2 4.99%, CC(C)CNC(=O)CN1C(=O)NC2(CCc3ccccc32)C1=O (centres undefined) 10.8%, CN1C(=O)/C(=C\C=C2/CCCN2C)N(C)C1=S 28.8%, CN1CCS/C1=C\C=C1/SC(=S)N(CC(=O)O)C1=O 16.9%, CCN1C(=O)/C(=C/C=C2/CCCN2C)OC1=S 5.72%, CN1C(=O)/C(=C/C=C2\SCCN2C)OC1=S 8.62%, Cc1ccc(S(=O)(=O)N2CCN(CN3C(=O)CC4(CCCC4)C3=O)CC2)cc1 1.32%, COc1cc(/C=N/n2nnnc2N)ccc1OC(C)=O 23.6%, COc1cc(/C=N/n2c(C3CCCCC3)n[nH]c2=S)cc(OC)c1O 15.8%, COc1ccc(/C=N/n2nnnc2N)cc1OC 8.91%, CCOc1ccc(/C=N/n2nnnc2N)cc1OCC 9.77%, C=CCOc1ccc(/C=N/n2nnnc2N)cc1OC 12.5%, COc1cc(/C=N/n2c(C3CCCCC3)n[nH]c2=S)cc(Br)c1O 12.6%, O=C(/C=C\c1ccco1)NC(=S)Nc1ccccc1O 15.2%, COc1cccc(NC(=S)NC(=O)c2cccnc2)c1 13.8%, CN(C)C1=NCCN1CCCC1CCCC1 4.05%, CC(C)N(Cc1nccn1C)C(=O)C1CCC(=O)N(CCc2ccccc2)C1 (centres undefined) 12.2%, Cc1ccc(/C(N)=N/OC(=O)CCCc2ccccc2)cc1 7.16%, COc1ccc2c(N)c(C(=O)NN)[nH]c2c1 27.6%, CCOC(=O)Nc1c(C(=O)OC)[nH]c2cccc(OC)c12 9.48%, COC(=O)c1cc(S(=O)(=O)NC2CCC(C)CC2)cn1C (centres undefined) 0.48%
